Measured values as given in PubChem BioAssay AID652100 (National Center for Advancing Translational Sciences (NCATS), 2013).
Activity calls are given as the source filed them.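 Rule for the calls: active = compounds that bring Gaucher patient macrophage uptake of dying cells up to about normal macrophage levels; inactive = the rest.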

Assay: Extended Characterization of Activators of N370S glucocerebrosidase as a Potential Chaperone Treatment of Gaucher Disease: Efferocytosis Index
Conditions: Gaucher patient macrophages, apoptotic Jurkat efferocytosis imaging
Text: Glucocerebrosidase (GCase) catalyzes the hydrolysis of beta-glucocerebroside (GC) to glucose and ceramide in lysosomes. Mutations in the glucocerebrosidase gene result in Gaucher disease, an autosomal recessive lysosomal storage disorder. Many of the mutations encountered in patients with Gaucher disease are missense alterations that may cause misfolding, decreased stability and/or mistrafficking of this lysosomal protein. […] These inhibitors include iminosugar analogs and other inhibitors that were discovered as part of previous work. However, the enhancement of enzyme activity by the chaperone action of an enzyme inhibitor must be balanced against the direct inhibition of the enzyme. […] In this extended characterization of our probe, we have further characterized the activity of probes in relevant models of Gaucher disease. This assay examine efferocytosis in patient-derived macrophages following compound incubation. NIH Chemical Genomics Center [NCGC] NIH Molecular Libraries Probe Production Centers Network [MLPCN] MLPCN Grant: MH086442 Assay Submitter (PI): Ellen Sidransky, NHGRI
Jurkat T-cells were stained with green cell tracker (Molecular Probes), and apoptosis was induced using UVB radiation for 2 min (BioRad). […] The number of T-cells taken up by macrophages was counted and normalized to the number of cells per field.

Structure (SMILES)	outcome
C#Cc1ccc(NC(=O)c2cnn3c(C)cc(C)nc23)cc1	active; similar to control
